Reference: PubChem BioAssay AID1347420 (Sanford-Burnham Center for Chemical Genomics, 2020)
The campaign covered roughly 1,300 compounds. About 980 (75%) were called active. Roughly 4% stayed inconclusive and do not appear here. The list shows a part of the results.

biological target: Sulfhydryl oxidase 1 (Homo sapiens) (UniProt O00391); experiment: inhibition of human sulfhydryl oxidase QSOX1 – biochemical, HyperBlu H2O2 luminescence, HTS, primary screen (AID 1347420); conditions: recombinant QSOX1, HyperBlu H2O2 luminescence; at 12.5 µM; stronger effect = higher value; active = any value above zero; note: values above 100% were filed as inconclusive
Sequence (O00391 whole entry, looked up): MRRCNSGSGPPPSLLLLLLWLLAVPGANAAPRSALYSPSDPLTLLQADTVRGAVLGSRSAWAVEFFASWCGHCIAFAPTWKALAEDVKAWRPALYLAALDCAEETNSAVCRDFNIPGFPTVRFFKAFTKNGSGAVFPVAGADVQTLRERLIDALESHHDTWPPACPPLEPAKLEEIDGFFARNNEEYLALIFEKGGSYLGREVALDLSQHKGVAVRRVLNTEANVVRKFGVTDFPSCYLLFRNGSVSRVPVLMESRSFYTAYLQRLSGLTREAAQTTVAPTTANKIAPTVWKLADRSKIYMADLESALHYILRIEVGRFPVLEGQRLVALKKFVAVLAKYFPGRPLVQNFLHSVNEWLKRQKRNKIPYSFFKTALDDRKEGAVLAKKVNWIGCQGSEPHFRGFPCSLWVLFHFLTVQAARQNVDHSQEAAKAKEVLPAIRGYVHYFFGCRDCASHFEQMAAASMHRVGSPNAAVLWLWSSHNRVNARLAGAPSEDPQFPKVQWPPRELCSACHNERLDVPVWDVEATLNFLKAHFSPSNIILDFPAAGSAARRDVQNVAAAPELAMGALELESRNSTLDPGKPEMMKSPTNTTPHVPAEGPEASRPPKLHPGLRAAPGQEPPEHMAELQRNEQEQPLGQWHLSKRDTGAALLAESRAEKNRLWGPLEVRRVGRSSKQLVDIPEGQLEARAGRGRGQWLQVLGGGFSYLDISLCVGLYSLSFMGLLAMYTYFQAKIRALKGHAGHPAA

inhibition, inactive:
O=C1c2ccccc2-c2n[nH]c3cccc1c23 -5.6%
CC(O)C(O)[C@H]1CNc2nc(N)[nH]c(=O)c2N1 (some centres undefined) -1.8%
COc1cccc(OC)c1OCCNCC1CSc2ccccc2O1 (centres undefined) -4.6%
CC(COc1ccccc1)N(CCCl)Cc1ccccc1 (centres undefined) -3.7%
COc1ccc(Cc2nccc3cc(OC)c(OC)cc23)cc1OC -10.3%
CC(=O)O[C@H]1C(=O)[C@@]2(C)C([C@H](OC(=O)c3ccccc3)[C@]3(O)C[C@H](OC(=O)[C@H](O)[C@@H](NC(=O)c4ccccc4)c4ccccc4)C(C)=C1C3(C)C)[C@]1(OC(C)=O)CO[C@@H]1C[C@@H]2O (some centres undefined) -4.9%
FC(F)(F)c1ccccc1-n1ccnc1 -11.4%
Cc1cccc(C(=O)NCN2CCN(c3ccccc3C#N)CC2)c1 -17.3%

inhibition, active:
COc1cc2nc(N3CCN(C(=O)OCc4ccccc4)C(C(=O)NC(C)(C)C)C3)nc(N)c2cc1OC (centres undefined) 0.6%
O=c1[nH]c(=O)n([C@H]2C[C@H](O)[C@@H](CO)O2)cc1Br 6.3%
Oc1ccc(-c2nc(-c3ccc(F)cc3)c(-c3ccncc3)[nH]2)cc1 97%
CC(C)(Oc1ccc(CCNC(=O)c2ccc(Cl)cc2)cc1)C(=O)O 5.4%
CSc1nc(N)c2ncn([C@@H]3O[C+](COP(=O)([O-])OP(=O)(O)O)[C@H](O)C3O)c2n1 (some centres undefined) 26.4%
Nc1c2c(nc3ccccc13)CCCC2 20.5%
CC1(C)C(=O)N(CCN2CCC(C(=O)c3ccc(F)cc3)CC2)c2ccccc21 7.2%
CNC(=O)c1cc2c(cn1)[nH]c1ccccc12 4.2%
CC(=O)[C@]1(O)Cc2c(O)c3c(c(O)c2[C@@H](O[C@H]2C[C@H](N)[C@H](O)[C@H](C)O2)C1)C(=O)c1ccccc1C3=O 50.8%
C=C1C[C@@]23CC[C@H]4[C@@](C)(CCC[C@@]4(C)C(=O)O)[C@@H]2CC[C@]1(O)C3 9%
C1CCC(N=C(NC23CC4CC(CC(C4)C2)C3)N2CCOCC2)CC1 8.2%
O=C(O)CNC(=O)C(CS)Cc1ccccc1 (centres undefined) 3.5%
Cc1nc2c([nH]1)c(=O)n(C)c(=O)n2Cc1ccco1 10.1%
C[C@@H](NCCc1ccc(O)cc1)[C@@H](O)c1ccc(O)cc1 14.4%
CCCNC(C)C(=O)Nc1ccccc1C (centres undefined) 3.1%
CO[C@@]1(NC(=O)CSCC#N)C(=O)N2C(C(=O)O)=C(CSc3nnnn3C)CS[C@@H]21 10%
COc1cc2nc(N3CCN(C(=O)C4COc5ccccc5O4)CC3)nc(N)c2cc1OC (centres undefined) 11.9%
Nc1ncn([C@@H]2O[C@H](CO)[C@H](O)C2O)c(=O)n1 (some centres undefined) 21.3%
NCCSSCCN 47.5%
CCSC(=N)N 3%
NNCCc1ccccc1 9.9%
CN(C)CCN(Cc1cccs1)c1ccccn1 4.7%
COc1cc2c(cc1OC)C1CC(=O)C(CC(C)C)CN1CC2 (centres undefined) 6.3%
NC(N)=N[C@@H](CCC(=O)O)C(=O)O 10.9%
c1ccc2c(c1)CC(N1CCN(c3cccc4c3OCCO4)CC1)C2 10.4%
CS(=O)(=O)Nc1ccc([N+](=O)[O-])cc1Oc1ccccc1 97.4%
O=C(Nc1ccccc1)c1cc([N+](=O)[O-])ccc1Cl 35.3%
NCCCCC(=O)O 19.4%
NC1(C(=O)O)CC1 0.9%
O=C(CCNNC(=O)c1ccncc1)NCc1ccccc1 0.1%
O=Nc1ccc2oc(=O)ccc2c1 85%
NC/C=C\C(=O)O 7.5%
CNc1cc(NS(=O)(=O)c2ccc(N)cc2)nc(NC)n1 1.3%
O=c1ccc2c(OCCCCc3ccccc3)c3ccoc3cc2o1 18.3%
CN1CCC(=C2c3ccccc3CC(=O)c3sccc32)CC1 6.3%
CC(C)CC(NP(=O)(O)O[C@@H]1O[C@@H](C)[C@H](O)[C@@H](O)[C@H]1O)C(=O)NC(Cc1c[nH]c2ccccc12)C(=O)O (some centres undefined) 59.4%
